This is one part of a sample in which hits are shown more often than they occur.
nsP2pro inh: Primary qHTS for inhibitors of NSP2Pro chikungunya virus (CHIKV); actives 1.1% (n = 31,000); Polyprotein P1234 (Chikungunya virus (strain S27-African prototype)), Q8JUX6; FRET peptide cleavage, nsP2pro, fluorescence 1 h; Potency, µM (highest dose often 24.9 µM), hits mostly inhibitors; further: nearly all actives have a fitted effect of over 60% in size
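Enzyme 150 nM, substrate 2.5 uM (both final); Tris-HCl 10 mM pH 8.0 + 0.01% Tween 20; cpd up to 25 uM, 7 pts; 15 min preinc., 1 h RT; fluorescence ex 525/em 598.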
CHIKV nsP2 cell: Secondary cell base assay for inhibitors of NSP2Pro Chikungunya virus (CHIKV) | shares compounds with nsP2pro inh | cell-based CHIKV nsP2 protease reporter assay | Potency, µM (titrated, usually from 51.1 µM), usual class: inhibitors | actives 10% (n = 450) | AID 1964100, 2024; further: nearly all actives have a fitted effect of over 70% in size
CHIKV NSP2 FL: Selectivity profile for inhibitors of NSP2Pro chikungunya virus (CHIKV): Full length NSP2 enzyme counterscreen (CHIKV-NSP2); Potency, µM (series often up to 50.7 µM), usual class: inhibitors; Full-length CHIKV NSP2 protease enzymatic counterscreen; actives 39% (n = 410); shares compounds with nsP2pro inh; further: nearly all actives have a fitted effect of over 65% in size
Furin counterscr: Selectivity profile for inhibitors of NSP2Pro chikungunya virus (CHIKV): Human furin counterscreen; AID 1964102, 2024; shares compounds with nsP2pro inh; Potency, µM (highest dose often 50.6 µM), most hits filed as inhibitors; actives 6% (n = 410); Recombinant human furin enzymatic counterscreen, fluorogenic substrate
nsP2 NS23 pep: Selectivity profile for inhibitors of NSP2Pro chikungunya virus (CHIKV): Endogenous NS2/3 peptide Counterscreen; shares compounds with nsP2pro inh; Potency, µM (doses to about 51 µM), actives largely listed as inhibitors; Purified CHIKV nsP2 protease, endogenous NS2/3 peptide cleavage; actives 34% (n = 410); further: nearly all actives have a fitted effect of over 55% in size
Papain cs: Selectivity profile for inhibitors of NSP2Pro chikungunya virus (CHIKV): Papain Counterscreen. shares compounds with nsP2pro inh. purified papain protease activity, enzymatic inhibition. Potency, µM (titrated, usually from 51 µM), hits mostly inhibitors. actives 5% (n = 410)
Target sequence (P00784 whole entry, looked up): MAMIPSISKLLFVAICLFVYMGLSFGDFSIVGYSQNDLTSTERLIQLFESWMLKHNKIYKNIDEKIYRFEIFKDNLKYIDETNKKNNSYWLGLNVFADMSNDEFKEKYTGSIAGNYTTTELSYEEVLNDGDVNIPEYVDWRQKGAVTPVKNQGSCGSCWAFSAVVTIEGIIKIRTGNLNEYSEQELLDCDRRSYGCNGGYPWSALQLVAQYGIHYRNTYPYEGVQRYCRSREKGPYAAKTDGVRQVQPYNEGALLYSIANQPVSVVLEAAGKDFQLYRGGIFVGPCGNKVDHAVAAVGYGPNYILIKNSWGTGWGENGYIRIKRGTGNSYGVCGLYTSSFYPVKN
nsP2pro conf qHTS: Confirmatory qHTS for inhibitors of NSP2Pro chikungunya virus (CHIKV); shares compounds with nsP2pro inh; CHIKV nsP2 protease enzymatic activity, qHTS; Potency, µM (highest dose often 25.5 µM), most hits filed as inhibitors; actives 43% (n = 410); further: nearly all actives have a fitted effect of over 75% in size
HCV NS3 counter: Selectivity profile for inhibitors of NSP2Pro chikungunya virus (CHIKV): NS34A-HCV Counterscreen; shares compounds with nsP2pro inh; HCV NS3/4A protease biochemical counterscreen; Potency, µM (titrated, usually from 50.9 µM), actives largely listed as inhibitors; actives 20% (n = 410); AID 1964106, 2024; further: nearly all actives have a fitted effect of over 55% in size
A number is an active result; n = inactive; u = inconclusive; ! = repeats disagree. The call rests on the fitted dose curve.

SMILES | nsP2pro inh | others
CCCCOC(=O)NC(=O)C1c2ccccc2Oc2ccccc21 | n
CCOC(=O)C1=C(C)NC(C)=C(C(=O)OCC)C1c1ccccc1/C=C/C(=O)OC(C)(C)C | n
COC(=O)c1ccc(NCC2=CC(C)(C)COc3ccc(OC)cc32)cc1 | n
Cc1oc2c(cc(NS(=O)(=O)c3ccc(C(C)C)cc3)c3ccccc32)c1C(=O)OCc1ccccc1 | n
C=CCNC1=C2C[C@@H](C)C[C@H](OC)[C@H](O)[C@@H](C)/C=C(\C)[C@H](OC(N)=O)[C@@H](OC)/C=C\C=C(/C)C(=O)NC(=CC1=O)C2=O | n
C=C1C(=O)OC2/C=C(\COC(C)=O)CC/C=C(\C=O)CC(OC(=O)C(C)CC)C12 (centres undefined) | n
CC(C)(C)NC(=O)N1CCC(c2nnc3n2C(C(=O)NCC2CCCCC2)CC3)CC1 (centres undefined) | n
CC(=O)OC(C)(C)CCC(=O)[C@](C)(O)C1[C@H](O)C[C@@]2(C)C3CC=C4C(C[C@H](O)[C@@H](O)C4(C)C)[C@]3(C)C(=O)C[C@]12C (some centres undefined) | n
C[S+](CC[C@H](N)C(=O)O)C[C@H]1O[C@@H](n2cnc3c(N)ncnc32)[C@H](O)[C@H]1O (some centres undefined) | n
Cc1cc(C)nc(NC(=S)N2CCN(c3nccc4occc34)CC2)c1 | n
NC(=O)[C@H]1C[C@@H](O)[C@H](O)[C@H]2[C@@H]1SC(=Nc1ccc(Cl)cc1)N2Cc1ccc(F)cc1 | n
CCOc1ccccc1CN1CCC2(CCN(C(=O)c3ccccc3C)CC2)Oc2ccccc21 | n
Cc1coc2c1C(=O)C(=O)c1c-2ccc2c1CCCC2(C)C | u | CHIKV nsP2 cell=n;CHIKV NSP2 FL=12µM;Furin counterscr=n;nsP2 NS23 pep=u;Papain cs=u;nsP2pro conf qHTS=u;HCV NS3 counter=n
CCCCCCCCCCCCCCCC(=O)O | n
Clc1cc(Cl)c(OCC#CI)cc1Cl | 4.4µM | CHIKV nsP2 cell=u;CHIKV NSP2 FL=7.1µM;Furin counterscr=9µM;nsP2 NS23 pep=5µM;Papain cs=n;nsP2pro conf qHTS=2.2µM;HCV NS3 counter=n
COCC1CN(C)CC12CCN(Cc1sccc1C)CC2 (centres undefined) | n
CCN(CC)C(=S)SSC(=S)N(CC)CC | 2.48µM! | CHIKV nsP2 cell=12.6µM;CHIKV NSP2 FL=14.6µM;Furin counterscr=n;nsP2 NS23 pep=9.19µM;Papain cs=u;nsP2pro conf qHTS=1.79µM;HCV NS3 counter=u
Cc1ccc(C#Cc2cc(-c3nn(-c4nc(C(=O)O)cs4)c(CC4CC4)c3Cc3ccc(S(N)(=O)=O)c(F)c3)ccc2F)o1 | 3.98µM | CHIKV nsP2 cell=0.13µM;CHIKV NSP2 FL=u;Furin counterscr=n;nsP2 NS23 pep=n;Papain cs=23.1µM;nsP2pro conf qHTS=n;HCV NS3 counter=n
O=C(NCCCN1CCc2ccccc2C1)C1CCc2ncc(-c3ccc(F)cc3)n2C1 (centres undefined) | n
COC(=O)CC(C)(O)CC(=O)OCc1ccc(O[C@@H]2O[C@H](CO)[C@@H](O)[C@H](O)[C@H]2O)cc1 (some centres undefined) | n
CC(C)(C)c1cc(CN2CCN(CC(O)c3ccc(Cl)cc3)CC2)cc(C(C)(C)C)c1O (centres undefined) | n
O=S(=O)(Nc1cnc2ccccc2c1)c1ccc(NCc2cccc(Cl)c2O)cc1 | n
CCN1CCC(N(Cc2ccc3c(c2)OCO3)C(=O)Nc2ccccc2OC)CC1 | n
